This passage reports Percent Effect results from ChEMBL document CHEMBL3988442, “University of Dundee, Small-Polar-MMV Screening Library” (2021).

Design in all cases: scale not given: direction of the effect not stated beside the values
In assay [1] the target is Protein translocase subunit SecA (Escherichia coli (strain K12)) (UniProt P10408). Briefly: Assay to Identify E. coli SecA ATPase Inhibitors. Type of assay: functional. The conditions noted are these: 30 µM.
Assay [2] deals with T1, Ubiquitin-activating enzyme e1, putative (Leishmania donovani (strain BPK282A1)) (UniProt E9BSI1).
T1 sequence (whole entry): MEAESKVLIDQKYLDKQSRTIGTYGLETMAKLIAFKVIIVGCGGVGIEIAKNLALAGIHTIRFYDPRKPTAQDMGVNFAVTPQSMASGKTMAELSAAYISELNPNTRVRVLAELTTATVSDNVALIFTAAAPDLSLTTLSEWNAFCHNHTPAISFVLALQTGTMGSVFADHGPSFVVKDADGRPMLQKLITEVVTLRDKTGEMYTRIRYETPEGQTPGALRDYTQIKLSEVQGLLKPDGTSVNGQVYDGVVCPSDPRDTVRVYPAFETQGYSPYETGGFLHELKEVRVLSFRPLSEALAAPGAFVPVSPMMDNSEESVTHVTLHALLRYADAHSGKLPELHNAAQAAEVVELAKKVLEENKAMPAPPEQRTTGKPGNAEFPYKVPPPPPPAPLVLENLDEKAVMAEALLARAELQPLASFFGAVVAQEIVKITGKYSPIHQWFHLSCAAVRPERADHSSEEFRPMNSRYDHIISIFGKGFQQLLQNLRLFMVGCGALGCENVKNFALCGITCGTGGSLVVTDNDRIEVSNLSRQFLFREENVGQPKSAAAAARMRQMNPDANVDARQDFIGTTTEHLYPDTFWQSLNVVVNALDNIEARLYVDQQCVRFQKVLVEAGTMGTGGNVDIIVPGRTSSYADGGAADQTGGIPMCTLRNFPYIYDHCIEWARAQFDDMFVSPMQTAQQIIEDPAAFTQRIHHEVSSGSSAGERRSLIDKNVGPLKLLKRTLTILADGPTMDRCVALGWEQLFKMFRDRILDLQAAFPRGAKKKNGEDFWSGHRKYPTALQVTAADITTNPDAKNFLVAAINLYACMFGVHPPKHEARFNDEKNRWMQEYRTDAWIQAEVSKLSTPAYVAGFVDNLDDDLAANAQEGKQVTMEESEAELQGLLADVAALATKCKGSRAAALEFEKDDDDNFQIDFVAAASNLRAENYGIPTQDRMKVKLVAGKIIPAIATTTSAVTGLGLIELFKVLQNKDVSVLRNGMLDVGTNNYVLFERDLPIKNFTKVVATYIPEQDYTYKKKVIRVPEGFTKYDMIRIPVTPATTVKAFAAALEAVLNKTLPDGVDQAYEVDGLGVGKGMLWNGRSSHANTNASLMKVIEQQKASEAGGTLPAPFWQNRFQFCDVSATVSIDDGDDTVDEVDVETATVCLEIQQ
Briefly: Leishmania donovani Ubiquitin Activating Enzyme (LdE1). As to conditions: 30 µM. Type of assay: functional.

Assay [3] deals with AMP-activated protein kinase, AMPK (Homo sapiens) (UniProt P54646+O43741+P54619+Q9UGJ0+Q9Y478+Q13131+Q9UGI9). Briefly: AMP-dependent Kinase enzyme assay. An in vitro enzyme assay that detects ADP turnover that is directly proportional to AMPK activity. This uses naive AMPK that is activated during the assay with MK-8722. Format: functional. The conditions noted are these: 30 µM.

Assay [4] deals with Sialic acid-binding Ig-like lectin 9 (Homo sapiens) (UniProt Q9Y336). Briefly: Hs-Siglec9 ALPHAscreen SOP 20170721. The conditions noted are these: 10 µM.
Sialic acid-binding Ig-like lectin 9 (Homo sapiens), sequence (Q9Y336 whole entry): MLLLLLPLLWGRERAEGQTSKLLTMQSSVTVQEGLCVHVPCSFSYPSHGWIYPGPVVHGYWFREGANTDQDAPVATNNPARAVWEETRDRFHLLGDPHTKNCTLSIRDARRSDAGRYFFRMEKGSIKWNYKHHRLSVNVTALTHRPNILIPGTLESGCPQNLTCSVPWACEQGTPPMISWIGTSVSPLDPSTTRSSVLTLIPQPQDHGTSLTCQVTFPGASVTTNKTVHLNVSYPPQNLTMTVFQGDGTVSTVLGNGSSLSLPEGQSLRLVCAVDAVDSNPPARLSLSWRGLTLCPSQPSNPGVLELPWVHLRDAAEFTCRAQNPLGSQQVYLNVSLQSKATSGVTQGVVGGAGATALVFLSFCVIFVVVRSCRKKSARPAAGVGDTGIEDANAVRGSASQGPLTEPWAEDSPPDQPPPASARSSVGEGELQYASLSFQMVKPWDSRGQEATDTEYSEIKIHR
Assay [5] has as its system Trypanosoma cruzi. Briefly: Trypanosoma cruzi phosphomannomutase and mannose-1-phosphate guanylyltransferase assay. Format: functional. As to conditions: 10 µM.
In assay [6] the target is T2, Arginase-2, mitochondrial (Homo sapiens) (UniProt P78540).
T2 sequence (whole entry): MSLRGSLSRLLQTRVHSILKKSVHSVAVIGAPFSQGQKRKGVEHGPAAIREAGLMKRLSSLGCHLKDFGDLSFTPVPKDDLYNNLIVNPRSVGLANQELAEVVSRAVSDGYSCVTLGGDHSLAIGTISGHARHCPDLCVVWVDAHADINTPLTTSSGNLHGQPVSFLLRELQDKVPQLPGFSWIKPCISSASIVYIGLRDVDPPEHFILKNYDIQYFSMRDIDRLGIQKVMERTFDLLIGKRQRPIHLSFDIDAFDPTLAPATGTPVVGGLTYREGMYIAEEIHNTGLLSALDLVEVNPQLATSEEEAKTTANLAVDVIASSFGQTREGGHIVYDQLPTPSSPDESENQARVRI
Briefly: in vitro enzyme assay to detect the production of urea directly proportional to the activity of Arginase II. Further: in the data most compounds retested in dose-response had high values. Type of assay: functional. The conditions noted are these: 33.3 µM.

Assay [7] deals with T3, Proteasome subunit beta (Trypanosoma cruzi) (UniProt O96673).
T3 sequence (whole entry): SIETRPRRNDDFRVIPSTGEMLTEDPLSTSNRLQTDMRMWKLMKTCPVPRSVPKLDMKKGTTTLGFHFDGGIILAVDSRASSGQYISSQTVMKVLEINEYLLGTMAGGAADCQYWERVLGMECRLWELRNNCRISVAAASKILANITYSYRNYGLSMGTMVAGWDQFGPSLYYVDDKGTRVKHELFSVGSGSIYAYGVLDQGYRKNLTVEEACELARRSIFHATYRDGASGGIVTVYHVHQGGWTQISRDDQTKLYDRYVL
Briefly: Trypanosoma cruzi proteasome chymotrypsin-like activity (TcProtChymo) assay. Further: in the data most compounds retested in dose-response had high values. Format: functional. The conditions noted are these: 9.37 µM.

The species named for assay [8] is Homo sapiens. Briefly: To identify inhibition of the IFN signalling (Jak-Stat) pathway via expression of an eGFP reporter gene under the control of an IFN-stimulated response element (ISRE) containing MxA promoter. Format: functional. The conditions noted are these: 30 µM.
Assay [9] addresses T4, Tyrosyl-tRNA synthetase, putative (Trypanosoma cruzi (strain CL Brener)) (UniProt Q4DSP6).
T4 sequence (whole entry): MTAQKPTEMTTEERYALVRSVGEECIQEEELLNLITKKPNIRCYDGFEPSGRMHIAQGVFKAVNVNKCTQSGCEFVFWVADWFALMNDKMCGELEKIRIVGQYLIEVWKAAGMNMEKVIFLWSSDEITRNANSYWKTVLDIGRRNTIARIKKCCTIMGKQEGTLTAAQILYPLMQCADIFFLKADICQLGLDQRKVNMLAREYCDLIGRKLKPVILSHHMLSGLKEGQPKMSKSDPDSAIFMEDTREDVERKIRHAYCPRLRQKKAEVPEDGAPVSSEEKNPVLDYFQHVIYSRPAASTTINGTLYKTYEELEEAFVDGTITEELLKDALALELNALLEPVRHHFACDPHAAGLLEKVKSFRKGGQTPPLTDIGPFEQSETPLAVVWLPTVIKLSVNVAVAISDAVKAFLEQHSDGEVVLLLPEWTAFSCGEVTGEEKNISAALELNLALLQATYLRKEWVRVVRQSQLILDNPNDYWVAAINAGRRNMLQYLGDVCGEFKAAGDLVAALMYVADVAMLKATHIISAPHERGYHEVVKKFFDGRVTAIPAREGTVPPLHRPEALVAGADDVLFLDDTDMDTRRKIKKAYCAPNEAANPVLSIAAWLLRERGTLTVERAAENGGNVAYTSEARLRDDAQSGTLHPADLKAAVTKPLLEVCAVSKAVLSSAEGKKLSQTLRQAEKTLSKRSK
Briefly: Trypanosoma cruzi tyrosyl tRNA synthetase (TcYRS) _High Tyrosine SOP. Further: in the data most compounds retested in dose-response had high values. Type of assay: functional. As to conditions: 30 µM.

Assay [10] concerns the target T4, Tyrosyl-tRNA synthetase, putative (Trypanosoma cruzi (strain CL Brener)). Briefly: Trypanosoma cruzi tyrosyl tRNA synthetase (TcYRS) SOP. As to conditions: 30 µM. Format: functional.
In assay [11] the target is Chromo domain-containing protein 1 (Saccharomyces cerevisiae (strain ATCC 204508 / S288c) (Baker's yeast)) (UniProt P32657). Briefly: ScCHD-1 Enzyme Inhibition Assay. Further: in the data most compounds retested in dose-response had high values. Format: functional. The conditions noted are these: 30 µM.
Chromo domain-containing protein 1 (Saccharomyces cerevisiae (strain ATCC 204508 / S288c) (Baker's yeast)), sequence (P32657 whole entry, the tested form may be a part): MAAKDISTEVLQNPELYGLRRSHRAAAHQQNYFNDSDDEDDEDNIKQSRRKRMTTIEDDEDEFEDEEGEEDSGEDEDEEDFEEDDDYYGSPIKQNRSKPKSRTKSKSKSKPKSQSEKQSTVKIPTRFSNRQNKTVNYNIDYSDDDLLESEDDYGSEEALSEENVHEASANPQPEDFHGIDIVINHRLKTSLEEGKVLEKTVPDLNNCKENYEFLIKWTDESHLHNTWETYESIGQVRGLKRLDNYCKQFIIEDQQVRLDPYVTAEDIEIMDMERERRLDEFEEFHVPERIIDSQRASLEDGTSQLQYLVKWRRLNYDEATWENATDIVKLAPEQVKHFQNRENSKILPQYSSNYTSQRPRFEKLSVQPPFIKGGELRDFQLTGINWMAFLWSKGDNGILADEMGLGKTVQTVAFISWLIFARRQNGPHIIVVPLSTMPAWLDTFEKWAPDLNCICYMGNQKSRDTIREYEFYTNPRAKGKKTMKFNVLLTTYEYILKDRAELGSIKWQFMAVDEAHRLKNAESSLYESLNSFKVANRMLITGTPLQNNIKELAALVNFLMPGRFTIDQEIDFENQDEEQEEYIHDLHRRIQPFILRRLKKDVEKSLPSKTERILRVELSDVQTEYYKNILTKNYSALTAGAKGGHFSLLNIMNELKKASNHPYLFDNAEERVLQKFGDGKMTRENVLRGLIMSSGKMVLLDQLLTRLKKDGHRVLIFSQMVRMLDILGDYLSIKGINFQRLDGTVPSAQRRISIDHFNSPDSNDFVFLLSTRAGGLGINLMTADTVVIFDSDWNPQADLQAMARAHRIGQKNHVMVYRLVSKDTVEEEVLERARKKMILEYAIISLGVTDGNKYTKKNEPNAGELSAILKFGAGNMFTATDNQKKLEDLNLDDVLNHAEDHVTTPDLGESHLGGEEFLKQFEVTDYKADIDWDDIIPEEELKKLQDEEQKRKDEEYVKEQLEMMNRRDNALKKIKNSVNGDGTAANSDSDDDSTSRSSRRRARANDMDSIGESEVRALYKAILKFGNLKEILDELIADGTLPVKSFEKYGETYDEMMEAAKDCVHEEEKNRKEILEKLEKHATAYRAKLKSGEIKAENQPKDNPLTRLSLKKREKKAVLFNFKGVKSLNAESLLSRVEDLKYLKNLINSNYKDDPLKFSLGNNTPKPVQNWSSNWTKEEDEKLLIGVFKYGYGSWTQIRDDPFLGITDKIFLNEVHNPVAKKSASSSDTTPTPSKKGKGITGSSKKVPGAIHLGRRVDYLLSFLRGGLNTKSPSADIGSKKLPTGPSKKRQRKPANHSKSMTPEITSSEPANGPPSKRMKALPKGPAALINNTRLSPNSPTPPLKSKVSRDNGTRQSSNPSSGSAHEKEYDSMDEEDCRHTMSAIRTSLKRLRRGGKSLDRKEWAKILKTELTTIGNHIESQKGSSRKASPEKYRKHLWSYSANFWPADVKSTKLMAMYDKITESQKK

For some assays here: Entries with a potency or affinity are not part of this list.

Protein translocase subunit SecA (Escherichia coli (strain K12)), sequence (P10408 whole entry): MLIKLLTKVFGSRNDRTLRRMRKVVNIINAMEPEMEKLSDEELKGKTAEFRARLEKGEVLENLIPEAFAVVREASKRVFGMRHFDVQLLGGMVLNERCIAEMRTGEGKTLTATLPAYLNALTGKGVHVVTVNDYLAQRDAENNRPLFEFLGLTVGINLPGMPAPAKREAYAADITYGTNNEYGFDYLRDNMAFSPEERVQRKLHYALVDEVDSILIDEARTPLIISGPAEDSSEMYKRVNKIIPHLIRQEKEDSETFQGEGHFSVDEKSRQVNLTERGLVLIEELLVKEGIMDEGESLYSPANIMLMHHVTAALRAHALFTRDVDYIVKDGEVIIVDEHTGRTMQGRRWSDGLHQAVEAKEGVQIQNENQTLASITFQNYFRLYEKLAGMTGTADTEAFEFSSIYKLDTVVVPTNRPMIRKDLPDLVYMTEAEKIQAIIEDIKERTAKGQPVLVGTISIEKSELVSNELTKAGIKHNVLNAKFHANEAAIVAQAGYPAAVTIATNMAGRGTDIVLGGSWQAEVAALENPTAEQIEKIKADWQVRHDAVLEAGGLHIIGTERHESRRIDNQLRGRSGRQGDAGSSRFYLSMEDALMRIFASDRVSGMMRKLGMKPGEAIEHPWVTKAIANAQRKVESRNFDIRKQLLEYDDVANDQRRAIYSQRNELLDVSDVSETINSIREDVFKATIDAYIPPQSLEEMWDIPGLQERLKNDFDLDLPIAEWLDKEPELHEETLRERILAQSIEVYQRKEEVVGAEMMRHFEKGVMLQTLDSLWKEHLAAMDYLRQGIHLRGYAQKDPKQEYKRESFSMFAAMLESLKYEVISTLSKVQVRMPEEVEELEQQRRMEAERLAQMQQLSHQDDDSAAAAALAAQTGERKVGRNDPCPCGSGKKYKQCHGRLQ

In the case of `Fc1cccc(-n2ccc(CN3CCCCC3Cn3cncn3)n2)c1` (stereo not given), the Percent Effect in assay [1] was -3.79%; in [2], -7.59%; in assay [3], 0.842%; in assay [4], 2.62%; in assay [5] it was -2.74%; in assay [6], -1.14%. The Percent Effect in assay [7] was -2.21%; in [8] it was 17%; in [9], -2.46%; in [10], -8.86%; in assay [11] it was 2.75%.

As to `Cn1ccc(CN2CCC(CCc3ccc(O)cc3)CC2)cc1=O`, the Percent Effect in assay [1] was -1.04%; in [2] it was 6.33%; in assay [3] it was 43.4%; in [4] it was 0.347%; in assay [5], 3.38%; in assay [6], -1.07%. Further, the Percent Effect in assay [7] is 1.89%; in [8], 10.3%; in assay [9], 0%; in assay [10], -17.7%; in assay [11], -10.1%.

`CC(C)c1nc(CCNC(=O)NCc2ccnc(N(C)C)c2)cs1`: the Percent Effect in assay [1] was -3.48%; in [2], 6.33%; in [3], 8.79%; in assay [4], 4.61%; in assay [5], -0.103%; in assay [6], 5.81%. The Percent Effect in [7] is 9.43%; in assay [8] it was 12.5%; in assay [9], 1.04%; in assay [10], 5.06%; in assay [11] it was -13%.

`COCc1noc(C2(c3ccc(F)cc3)CCOCC2)n1`: the Percent Effect was 3.24% in assay [1]; 8.11% in assay [2]; 7.86% in assay [3]; 11.7% in assay [4]; -7.72% in [5]; -3.81% in [6]. Also, the Percent Effect in assay [7] is 11.4%; in assay [8], 40.2%; in assay [9], 0.529%; in [10], -2.44%; in [11], -5.88%.

In the case of `CCNS(=O)(=O)c1ccc(C)c(C(=O)N(C)Cc2ccco2)c1`, the Percent Effect is -2.78% in [1]; -4.17% in assay [2]; 4.21% in [3]; 0.221% in assay [4]; -1.65% in assay [5]; 0.442% in [6]. For the same compound, the Percent Effect in assay [7] was 13%; in assay [8], -0.366%; in assay [9] it was -27.4%; in assay [10], -2.56%; in assay [11], 2.86%.

For the compound `CN(Cc1nnc(-c2ccco2)o1)CC1CCCN1c1cccnn1` (stereo not given), the Percent Effect is -4.76% in assay [1]; 10.4% in assay [2]; -4.64% in [3]; -13.5% in [4]; -0.881% in assay [5]; 2.32% in assay [6]. The Percent Effect in [7] is 21.9%; in assay [8] it was 15.6%; in assay [9], 4.76%; in assay [10] it was 9.41%; in assay [11], -19.2%.

Take `CC(=O)N(Cc1noc(C)n1)C1CCN(Cc2ccccc2C#N)C1` (stereo not given): the Percent Effect in [1] was -1.89%; in [2], 3.8%; in [3], 1.41%; in assay [4], 1.68%; in [5], 1.74%; in assay [6] it was 5.38%. Moreover, the Percent Effect is 6.17% in assay [7]; -5.16% in [8]; 0% in assay [9]; 5.06% in [10]; 0.362% in assay [11].

For `O=C(CN1CCC(C(=O)c2cc(F)ccc2F)CC1)NC1CCCC1`, the Percent Effect in assay [1] is -10.1%; in assay [2], -5.26%; in [3], 13.8%; in assay [4], -3.6%; in assay [5] it was -1.46%; in assay [6] it was 5.92%. For the same compound, the Percent Effect was 8.53% in assay [7]; 26.2% in [8]; 1.06% in assay [9]; 0% in [10]; -3.84% in [11].

As to `Cc1cccc(OCCC(=O)N2CCN(S(=O)(=O)N(C)C)CC2)c1C`, the Percent Effect was 1.47% in assay [1]; 22.8% in assay [2]; -5.81% in assay [3]; -9.44% in assay [4]; 0.661% in [5]; -3.42% in assay [6]. In addition, the Percent Effect in [7] was 8.93%; in [8], 39.5%; in assay [9], 4.43%; in assay [10], 16.5%; in assay [11] it was -13.5%.

Take `Cn1nc(C(=O)NCc2ccccn2)c2c1CCS(=O)(=O)C2`: the Percent Effect is -2.26% in [1]; 6.67% in assay [2]; 15% in assay [3]; 1.25% in [4]; -6.48% in assay [5]; -11.1% in assay [6]. Further, the Percent Effect in assay [7] was 16.3%; in assay [8], 11.6%; in assay [9], 6.35%; in assay [10], 12.8%; in assay [11], -9.63%.
